Screening data from PubChem BioAssay.
Rows were chosen to be rich in hits. Some 4.8% of all compounds tested hit in one or more screens of this group.
ssDAF-12 act = S. stercoralis DAF-12 activation, primary screen. HEK293 ssDAF-12/GRIP1 lit1-tk-luc reporter, luminescence; % of 3 µM dafachronic acid response. activation, % at 6.8 µM. 370,000 tested, 1% active. AID 652126;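 active = activation above the mean over all tested compounds plus 3 SD, cut at about 0.9% in these data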;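 note: 0% = DMSO-only wells and 100% = 3 µM delta7-dafachronic acid wells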
hgDAF12 agonist = agonists of H. glycines DAF-12 nuclear receptor. HEK293 GAL4-hgDAF12 UAS-luciferase reporter, agonist luminescence; normalized to butyrate control. activation, % at 6.8 µM. 370,000 tested, 1.8% active. AID 687014;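 active = activation above a cutoff set at the mean of all screened compounds plus 3 SD, cut at about 10% in these data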;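 note: 0% = DMSO wells and 100% = sodium butyrate wells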
DAX1 inh-1 = inhibitors of human orphan nuclear receptor DAX1 (NR0B1). P51843. HEK293 Gal4-DAX1 luciferase reporter, luminescence. inhibition, % at 6.75 µM. 340,000 tested, 0.99% active;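 active = inhibition above the mean over all tested compounds plus 3 SD, cut at about 4.2% in these data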;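 note: 0% = DAX1-transfected cells with DMSO and 100% = empty-vector control cells with DMSO; inhibition shows as a rise in luminescence from relieved DAX1 repression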
Target sequence (P51843 207-470 limits assumed): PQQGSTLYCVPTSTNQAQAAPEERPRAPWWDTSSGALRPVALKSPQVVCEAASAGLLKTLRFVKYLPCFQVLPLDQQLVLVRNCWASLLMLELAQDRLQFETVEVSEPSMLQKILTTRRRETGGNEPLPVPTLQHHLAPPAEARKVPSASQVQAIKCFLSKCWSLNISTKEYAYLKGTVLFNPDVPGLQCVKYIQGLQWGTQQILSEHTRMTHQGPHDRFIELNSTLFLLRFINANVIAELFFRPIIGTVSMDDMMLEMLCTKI
hcDAF12 agonist = activators of H. contortus DAF-12 nuclear receptor; activation, % at 6.8 µM; 370,000 tested, 1.4% active; HEK293 hcDAF-12 lit1-tk-luc reporter, luminescence; 0% DMSO, 100% Δ7-dafachronic acid;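 active = activation above the mean of all tested compounds plus 3 SD, cut at about 5.5% in these data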;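 note: 100% = response to 3 µM Δ7-dafachronic acid high control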
SMARCA2 act = activators of SMARCA2 function. MG213 cells, MMTV-luciferase reporter, dexamethasone, overnight. activation, % at 9.1 µM. 370,000 tested, 1% active. AID 652017; in the data active = activation above about 7.8%;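 note: 0% = vehicle wells and 100% = reference activator wells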
DAX1 inh-2 = blocks DAX1 repression of SF-1 activated StAR promoter. HEK293T StAR-luciferase reporter, SF-1/DAX-1 repression relief. inhibition, % at 6.8 µM. 370,000 tested, 1.1% active;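 active = inhibition above the mean over all tested compounds plus 3 SD, cut at about 3.6% in these data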;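 note: 0% = DAX-1 cells with DMSO and 100% = cells lacking DAX-1 with DMSO; higher inhibition means more luminescence from relief of DAX-1 repression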
An asterisk follows results filed as active; · = no result given.

SMILES | ssDAF-12 act | hgDAF12 agonist | DAX1 inh-1 | hcDAF12 agonist | SMARCA2 act | DAX1 inh-2
CC(C)c1cc(C(=O)N/N=C/c2c[nH]c3ccccc23)n[nH]1 | -1 | 2 | 4.7* | 2 | 0 | 0
CN1C(=S)SC(/[N+]([O-])=C/c2cccnc2)C1(C)C (centres undefined) | -1 | -2 | 1 | -1 | -4 | -1
O=C(c1ccccc1)N1CCN(S(=O)(=O)N2CCOCC2)CC1 | -1 | 0 | 0 | -1 | 0 | 0
CC(=O)c1c(C)[nH]c(C(=O)COC(=O)CCNS(=O)(=O)c2ccc(C)c(C)c2)c1C | -1 | 2 | 1 | -1 | 4 | -1
O=C1COc2ccc(OCc3ccc(F)cc3)cc21 | 0 | 12* | 1 | 5 | 5 | 1
Cc1cc(C)c2oc(C(=O)NCCc3ccc(S(N)(=O)=O)cc3)cc(=O)c2c1 | -1 | 3 | 0 | -1 | -1 | 0
CCCCCCC1(C)NC(=S)N(c2ccccc2)N1 (centres undefined) | 5.7* | 1 | 0 | 1 | 1 | 0
COc1ccc(-c2nnc(SCc3nnc(-c4ccc(Cl)cc4)o3)n2-c2ccccc2)cc1 | -1 | -2 | -2 | -1 | 0 | -1
O=C(NC(Cc1c[nH]c2ccccc12)C(=O)OCC(=O)c1cccc2ccccc12)c1cccs1 (centres undefined) | -1 | 3 | 1 | 6.1* | -2 | 0
O=C(O)/C=C/C(=O)Nc1cccc2cccnc12 | -1 | -3 | 1 | -1 | -4 | 0
COc1ccc(C(=O)Nc2ccc(NC(=O)c3ccco3)cc2)cc1 | -1 | -2 | 1 | -4 | 2 | 0
CCOc1ccc(NC(=O)Nc2nnc(CC(=O)NCc3ccccc3)s2)cc1 | -1 | 3 | -2 | -1 | -1 | -1
O=C(Nc1ccc2snnc2c1)N1CCSCC1 | -1 | 2 | 1 | 0 | 3 | -1
O=C(O)C1C2CCC(C2)C1C(=O)Nc1ccccc1 (centres undefined) | -1 | -1 | 4.3* | 0 | -3 | 0
O=C(O)c1ccc(/C=N/N2CCN(c3ccccc3)CC2)cc1 | -1 | 10 | 5.4* | 2 | 2 | 1
Cc1ccc(NCc2n[nH]c(=S)n2-c2cccc(Cl)c2)cc1 | -1 | 0 | 4.5* | -1 | 5 | 0
COc1ccc(N2CCN(Cc3nc4ccccc4n3C)CC2)cc1 | 1.8* | -2 | 2 | 4 | -3 | -1
COC(=O)c1ccc(NC(=O)C(=O)c2c[nH]c3ccccc23)cc1 | 1.8* | 4 | 1 | 6.3* | 0 | 0
c1ccc2c(c1)Nc1cc3ccccc3cc1O2 | 0.9* | 5 | 1 | 4 | 0 | 0
COc1cccc(/C=C2\SC(N)=NC2=O)c1OS(=O)(=O)c1ccccc1 | 1.1* | 1 | 1 | -1 | 3 | 1
CC(C)C(=O)N1CCC(Cc2ccccc2)CC1 | -2 | -2 | 1 | -2 | -1 | 0
CCOc1ccc(N(CC(=O)Nc2ccc(C)c(C)c2)S(C)(=O)=O)cc1 | 0 | 8 | 8.9* | 4 | 4 | 1
CCSc1nc2ccccc2[nH]1 | -1 | 0 | 2 | 1 | -2 | 0
CS(=O)(=O)c1ccc(-c2cccc(NC(=O)c3ccc(Br)o3)c2)nn1 | 0 | -2 | -1 | -1 | -1 | -2
CN1CCCCC1(C)C(=O)NCc1ccc(F)cc1 (centres undefined) | -2 | 3 | · | -1 | 1 | 0
SMILES | ssDAF-12 act | hgDAF12 agonist | DAX1 inh-1 | hcDAF12 agonist | SMARCA2 act | DAX1 inh-2
c1ccc(-c2ccc3ncccc3n2)cc1 | 0 | 8 | · | 2 | 0 | 3.7*
CC(C)N(Cc1ccccc1)C(=O)CN1C(=O)NC2(CCCC2)C1=O | -1 | -2 | -1 | -1 | -5 | 4.1*
CCC1Oc2ccc(C)cc2N(CC(=O)NC2CCCCC2)C1=O (centres undefined) | -1 | 1 | -1 | 1 | -3 | 0
N#C/C(=N\Nc1ccc(Br)cc1)C(=N)N1CCOCC1 | 0 | 7 | 3 | 2 | 4 | 1
COc1ccc(C2(C)CC(C)(C)Nc3ccccc32)cc1 (centres undefined) | -1 | 1 | 0 | 0 | -2 | 0
Cn1c(Cn2c(=O)sc3ccccc32)nnc1SCC(=O)NC1CCCC1 | 0 | 2 | 5.2* | 1 | 0 | 0
C=CCN1C(=O)C2(OCCCO2)c2ccccc21 | -2 | -1 | 3 | -1 | 1 | 0
COC(=O)[C@]12C[C@H](CC(=O)NCCCN3CCCC3=O)C(=O)N(Cc3cccc4ccccc34)C1=C[C@H](C1CCCC1)O[C@@H]2C | -1 | -2 | · | -2 | -1 | -1
Nc1ncnc2c1ncn2[C@@H]1O[C@H](C(=O)N2CCC[C@@H]2C(=O)OCc2ccccc2)[C@@H](O)[C@H]1O | -1 | 12* | · | -1 | -6 | -1
Cc1sc2c(c1C)CN(Cc1ccncc1)CN2C(=O)c1ccco1 | -1 | 5 | 1 | 3 | 2 | 1
Cn1c(=O)[nH]c(=O)c2c1nc(Br)n2C/C=N/NC(=O)c1ccccc1 | 0 | 6 | 4.6* | 0 | 4 | 1
COc1ccc(N=C2SCC(c3ccccc3)=NN2C)cc1 | -1 | -2 | 4.3* | -1 | -2 | 1
COc1cccc(-c2cc(C(=O)N3CCc4ccccc4C3)no2)c1 | -1 | 3 | 1 | 1 | -3 | 0
C=CCn1c(-c2ccccc2OC)n[nH]c1=S | 0 | 0 | 0 | 4 | -2 | 0
O=C(COc1ccccc1)OCC(=O)c1c[nH]c2ccccc12 | 0 | 1 | 0 | 4 | 1 | -1
O=C(NC1CCCCCCC1)c1cc([N+](=O)[O-])ccc1Cl | -1 | 2 | 0 | 0 | -4 | -1
Cc1ccc2nc(SCc3ccccc3)c(C=O)c(=O)n2c1 | -1 | -3 | -1 | -3 | -1 | 0
CCCNC(=S)N1CC2(C)CN(C(=O)C(=O)OC)CC(C)(C1)C2=O | 0 | 1 | 1 | -2 | 2 | 0
CCCCNC(=O)CSc1nc(CCC)nc2ccccc12 | -2 | -3 | -1 | -3 | -4 | 1
COC(=O)c1sc(NC(=O)c2ccc([N+](=O)[O-])o2)c(C#N)c1C | -2 | -2 | 4.7* | -1 | -3 | -2
Cc1ccc2nc(-c3ccncc3)cc(C(=O)NCc3ccccc3F)c2c1 | -1 | 2 | -1 | 0 | 0 | -3
Cc1ccc(-c2noc(C3CCCN(C(=O)c4ccccc4Br)C3)n2)o1 (centres undefined) | 1.7* | 1 | 0 | 0 | 0 | 1
